We go through 45 compounds from PubChem BioAssay AID1964107 (National Center for Advancing Translational Sciences (NCATS), 2024).

Among all 31,000 compounds or so, about 360 (1.2%) were called active. Not shown: some 8% with an inconclusive outcome. Shown is part of a subset that was picked to be rich in actives. Unmarked numbers belong to inactive results. Calls follow the shape of the full dose curve.
% is scaled to controls: 0 for no effect and ±100 for the full control effect; potency is read from the fitted curve at half-maximal effect.

The target in this assay is Polyprotein P1234 (Chikungunya virus (strain S27-African prototype)) (UniProt Q8JUX6). The assay can be described thus: Primary qHTS for inhibitors of NSP2Pro chikungunya virus (CHIKV). Also: nearly all actives have a fitted effect of over 60% in size. Conditions: FRET peptide cleavage, fluorescence 1 h; series mostly up to 24.9 µM; activity change, negative = inhibition: at the top concentration. The source says: PI: Natalia J. Martinez Ph.D. National Center for Advancing Translational Sciences (NCATS), National Institute of Health (NIH), Rockville, Maryland Chikungunya virus (CHIKV) is a mosquito-borne RNA virus that has emerged as one of the most important global arboviral threats in the last decade. Although the first CHIKV vaccine has recently been FDA approved for use in healthy adults at increased risk, to date, there are no available antiviral drugs for CHIKV infection. CHIKV nsP2 protease plays a crucial role in the processing of the viral polypeptide precursor to release enzymes required for viral replication, thus making it a promising drug target for antiviral discovery. Here, we established a high-throughput pipeline to identify small molecule inhibitors of nsP2 proteolytic activity. The pipeline is composed of a suite of 1,536-well in vitro assays to support quantitative high-throughput (qHTS) screening campaigns. Specifically, we developed a fluorescence resonance energy transfer (FRET)-based assay using a fluorogenic peptide substrate encompassing an endogenous cleavage site and purified recombinant protease domain (nsP2pro). Using this assay, we interrogated ~37,000 small molecules, including those in drug repurposing libraries as well as chemically diverse and medicinal chemistry-friendly compounds. Hits were selected for follow-up validation against full-length nsP2 and an additional peptide. FRET-based 1,536-well assays for papain, hepatitis C virus NS3-4A, and human furin proteases were implemented to characterize compound selectivity. […] Novel compounds were identified to be potential nsP2 inhibitors and molecular docking analyses were performed to explain the binding mode of selected hits. In vitro antiviral activity was evaluated for a subset of compounds using a high-throughput CHIKV infection assay. To our knowledge, the pipeline presented here is unprecedented for CHIKV antiviral discovery research.
Sequence of Polyprotein P1234 (Chikungunya virus (strain S27-African prototype)) (Q8JUX6 whole entry, looked up): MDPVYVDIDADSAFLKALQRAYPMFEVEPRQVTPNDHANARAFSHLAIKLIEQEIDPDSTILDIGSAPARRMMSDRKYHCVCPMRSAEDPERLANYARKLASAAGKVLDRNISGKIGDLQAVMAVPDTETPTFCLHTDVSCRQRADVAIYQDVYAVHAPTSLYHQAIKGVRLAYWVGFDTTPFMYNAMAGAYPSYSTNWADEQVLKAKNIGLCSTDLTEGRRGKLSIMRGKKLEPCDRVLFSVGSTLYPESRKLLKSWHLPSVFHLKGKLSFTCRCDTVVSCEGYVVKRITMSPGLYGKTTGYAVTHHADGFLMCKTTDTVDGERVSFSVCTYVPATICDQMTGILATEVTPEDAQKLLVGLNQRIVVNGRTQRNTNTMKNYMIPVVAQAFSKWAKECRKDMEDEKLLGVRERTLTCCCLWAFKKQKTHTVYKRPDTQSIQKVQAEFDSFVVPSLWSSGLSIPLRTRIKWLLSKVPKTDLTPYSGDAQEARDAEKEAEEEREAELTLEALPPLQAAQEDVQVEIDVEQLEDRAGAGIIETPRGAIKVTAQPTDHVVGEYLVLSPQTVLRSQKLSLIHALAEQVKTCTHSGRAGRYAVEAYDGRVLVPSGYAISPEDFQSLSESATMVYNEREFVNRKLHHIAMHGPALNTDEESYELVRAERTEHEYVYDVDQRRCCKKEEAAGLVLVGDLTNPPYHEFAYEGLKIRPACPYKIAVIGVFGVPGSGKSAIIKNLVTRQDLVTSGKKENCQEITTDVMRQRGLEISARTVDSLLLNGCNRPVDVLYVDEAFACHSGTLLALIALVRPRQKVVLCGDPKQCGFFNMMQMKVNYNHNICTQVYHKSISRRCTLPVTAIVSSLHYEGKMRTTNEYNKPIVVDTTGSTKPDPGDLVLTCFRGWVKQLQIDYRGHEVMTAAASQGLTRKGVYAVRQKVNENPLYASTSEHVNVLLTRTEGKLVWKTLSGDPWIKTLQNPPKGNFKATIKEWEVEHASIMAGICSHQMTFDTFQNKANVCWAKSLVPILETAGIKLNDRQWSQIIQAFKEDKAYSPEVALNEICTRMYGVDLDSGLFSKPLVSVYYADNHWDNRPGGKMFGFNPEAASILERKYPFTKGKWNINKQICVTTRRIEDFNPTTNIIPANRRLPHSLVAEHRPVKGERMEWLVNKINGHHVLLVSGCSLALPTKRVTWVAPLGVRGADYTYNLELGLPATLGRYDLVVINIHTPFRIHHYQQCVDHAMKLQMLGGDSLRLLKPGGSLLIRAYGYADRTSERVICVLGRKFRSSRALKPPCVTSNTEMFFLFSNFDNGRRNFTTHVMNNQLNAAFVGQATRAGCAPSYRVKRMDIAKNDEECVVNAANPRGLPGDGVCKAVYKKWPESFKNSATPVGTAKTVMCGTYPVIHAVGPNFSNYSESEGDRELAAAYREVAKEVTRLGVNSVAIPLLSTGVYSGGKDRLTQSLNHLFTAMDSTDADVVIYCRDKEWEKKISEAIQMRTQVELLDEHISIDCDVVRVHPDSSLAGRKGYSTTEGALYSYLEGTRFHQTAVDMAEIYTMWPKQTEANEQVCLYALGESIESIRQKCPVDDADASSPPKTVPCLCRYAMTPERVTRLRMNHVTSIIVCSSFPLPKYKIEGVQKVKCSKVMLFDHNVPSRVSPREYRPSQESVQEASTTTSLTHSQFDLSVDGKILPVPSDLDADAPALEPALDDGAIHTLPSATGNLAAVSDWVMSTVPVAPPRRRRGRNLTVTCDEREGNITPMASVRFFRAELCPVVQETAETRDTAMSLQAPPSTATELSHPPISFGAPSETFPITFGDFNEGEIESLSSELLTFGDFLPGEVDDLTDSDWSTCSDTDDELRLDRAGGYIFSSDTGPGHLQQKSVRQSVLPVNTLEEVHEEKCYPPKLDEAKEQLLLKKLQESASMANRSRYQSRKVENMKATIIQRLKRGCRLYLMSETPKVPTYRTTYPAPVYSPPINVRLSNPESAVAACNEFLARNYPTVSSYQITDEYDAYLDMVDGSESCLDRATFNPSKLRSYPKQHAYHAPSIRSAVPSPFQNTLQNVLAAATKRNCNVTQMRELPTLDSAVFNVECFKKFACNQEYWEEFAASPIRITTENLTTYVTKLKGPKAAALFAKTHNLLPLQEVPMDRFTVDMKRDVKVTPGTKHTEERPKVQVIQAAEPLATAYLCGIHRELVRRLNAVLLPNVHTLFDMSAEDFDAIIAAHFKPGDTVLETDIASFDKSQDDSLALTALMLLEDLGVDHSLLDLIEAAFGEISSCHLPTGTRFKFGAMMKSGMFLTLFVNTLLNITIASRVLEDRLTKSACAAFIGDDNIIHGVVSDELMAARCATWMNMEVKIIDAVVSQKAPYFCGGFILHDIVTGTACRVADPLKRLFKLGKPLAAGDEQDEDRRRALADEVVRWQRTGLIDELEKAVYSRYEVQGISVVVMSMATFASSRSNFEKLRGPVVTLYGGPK
PROTOCOL TABLE (as described by Inglese J, Shamu CE and Guy RK. 2007) SEQUENCE No. (e.g., 1, 2, 3, etc.); […] (e.g., Cells, Incubation, Reagent, etc.); VALUE; DESCRIPTION. 1; Control / Compound; 20 nL; Echo 655 acoustic dispenser, Greiner 1536-well solid bottom black plate. 2; Enzyme; 4 uL; BioRAPTR FRD liquid dispenser (Beckman Coulter). 3; Incubation; 15 min; room temperature. 4; Reagent; 4 uL; 2.5 uM Peptide 2 substrate. 5; Incubation; 1 hr; room temperature. 6; Detection; Fluorescence; WiewLux microplate reader (PerkinElmer), 525 nm excitation, 598/25 nm emission. NOTES (numbers refer to sequence numbers above). 1. Briefly, 20 nL DMSO, positive control ZnAc (20nM final concentration), and test compounds were transferred into a 1,536-well solid bottom black plate (789176-F, Greiner One) via Echo 655 acoustic dispenser (Beckman Coulter). For primary screens, compounds were tested at 7 concentrations, 1:3 dilution points ranging from 25 uM to 34 nM. Follow-up confirmatory screens were carried out at 11 concentrations, 1:3 dilution points from 25 uM to 0.42 nM. 2. Four uL nsP2pro enzyme mix (150 nM final concentration) in 10 mM Tris-HCl pH 8.0 with 0.01% Tween 20 assay buffer was dispensed into the plate using a BioRAPTR FRD liquid dispenser (Beckman Coulter). 3. The plate was incubated at room temperature (protected from light) for 15 min 4. Four microliter of peptide 2 substrate (2.5 uM final concentration) in assay buffer was added to the plate. 5. After 1 hour, plates were immediately read on a ViewLux high-throughput CCD imager (Exposure = 10 sec, Gain = High, Speed = Slow, Binning = 2X). The above assay was also incorporated in the NCATS HTS facility41, which allowed for robotic liquid and compound dispensing, microplate handling, and fluorescence reading.. REFERENCE: Inglese J, Shamu CE and Guy RK, Reporting data from high throughput screening of small molecule libraries, Nature Chemical Biology, 2007, 3(8): 438-441. doi.org/10.1038/nchembio0807-438.
In the case of `Cc1cn2nc(C(=O)NC3CCCC3)cc2c(N2CCSCC2)n1`, the outcome was inactive. For the compound `O=C(Cn1nc2c(cc1=O)CCCCC2)NC1CCN(C(=O)c2cc3ccccc3[nH]2)CC1`, the “activity change, negative = inhibition” value was 4.65%. On the same count and under the same terms, to `COc1cc(OC)c(C(CC(=O)N2CC(C)CC(C)C2)c2ccc3c(c2)OCO3)c(OC)c1` (stereo not given) belongs -1.01% [at 39.2 µM]; to `O=C(Nc1ccccc1-c1cn2c(CN3CCNCC3)csc2n1)c1ccc2ccccc2n1`, 17.2%.

Consider `CCCN=C1S/C(=C\c2ccc(OC[C@H](O)CO)c(Cl)c2)C(=O)N1c1ccccc1C`, for which the “activity change, negative = inhibition” value was -11.9%. For the compound `Cc1ccccc1-c1nc(NCc2ccc(-c3cccnc3)cc2)c2ccccc2n1`, the “activity change, negative = inhibition” value was -3.76%. Regarding `Cc1ccc(OCCn2c(CCNC(=O)c3ccccc3)nc3ccccc32)cc1`, the compound was called inactive. Consider `CC(C)NC(=O)NCC1Cn2cccc2C(=O)N1Cc1ccccc1` (stereo not given), for which the “activity change, negative = inhibition” value was -12.1%. `CC1=C(C(=O)N2CCN(c3cccc(C(F)(F)F)c3)CC2)C2(CCCCC2)OC1=O`: the “activity change, negative = inhibition” value is -21.5%. Same read-out and setting: to `Cc1cccc(OCCCC(=O)Nc2sc3c(c2C(N)=O)CCC(C)C3)c1` (stereo not given) belongs -11.5%; to `Cc1ccc(-c2ccc(=O)n(CCNC(C)c3ccco3)n2)cc1` (stereo not given), -11.9%.

`C[C@H]1CC[C@@H]2N(C1)C[C@@H]1[C@H]([C@@H](O)[C@H](O)[C@]3(O)[C@H]1C[C@@]14OC5(O)[C@@H](C[C@@H](O)[C@@H]31)[C@]4(C)CC[C@@H]5O)[C@]2(C)O`: the “activity change, negative = inhibition” value is 9.38% [at 10 µM].

Take `CS(=O)(=O)c1ccc(OC[C@H]2C[C@@H](NC(=O)c3ccccc3)[C@H](O)[C@@H]2O)cc1`: the “outcome” value is “inactive [at 39.2 µM]”. Same read-out and setting: to `CC1(C)[C@H](Cc2cc(-c3ccccc3)on2)C[C@@H]1NCC1CC1` belongs “inactive [at 39.2 µM]”. Take `CN(C)c1cccc(-c2cnc(Nc3cnccn3)c3c2CCO3)c1`: the “outcome” value is “inactive [at 39.2 µM]”. Turning to `O=C(NCc1ccc(Cl)cc1)c1cc(-c2ccc[nH]2)n[nH]1`, the Potency is 8.91 µM (active). Regarding `COc1ccc(-c2ccc3ncn(C4CC4)c(=O)c3n2)cn1`, the “activity change, negative = inhibition” value was -5.28% [at 39.2 µM]. For the compound `Cc1cnc(C(=O)N[C@H]2CCCCC/C=C\[C@@H]3C[C@@]3(C(=O)NS(=O)(=O)C3CC3)NC(=O)[C@@H]3C[C@@H](Oc4nc5ccccc5c5ccccc45)CN3C2=O)cn1`, the compound was called inactive.

For `CCOc1ccc(CCNC(=O)C2=C(C)C(=O)OC23CCC(C)CC3)cc1OCC` (stereo not given), the “activity change, negative = inhibition” value is -4.16%. Still for that read-out and setting: to `CCOCCCNC(=O)c1cc2c(=O)n3ccccc3nc2s1` belongs -12%. On the same count and under the same terms, to `O=S(=O)(NCCc1noc(-c2ccccc2)n1)c1ccc2c(c1)OCCO2` belongs -3.1%; to `CC(C)Sc1oc(-c2cccs2)nc1S(=O)(=O)c1ccc(Cl)cc1`, -23.7%. Still for that read-out and setting: to `COc1cccc(CNCCSc2nnnn2C)c1OCc1ccccc1Cl` belongs -28.7%; to `O=C(CSc1nccn1Cc1ccc(Cl)cc1)NCc1ccccc1`, -0.86%; to `Cc1ccc(CN(C(=O)c2ccccc2[N+](=O)[O-])c2ccccn2)cc1`, -12.2%.

For `CCOc1ccc(N(Cc2ccccc2)C(=O)c2nc(S(C)(=O)=O)ncc2Cl)cc1`, the Potency is 5.01 µM (active). For the compound `Cc1nc(C)c(-c2ccc3ncnc(N(C)Cc4sccc4C)c3c2)s1`, the call was inactive. As to `Cc1cc(C)nc(NS(=O)(=O)c2ccc(NC(=O)c3cc(=O)c4ccc(C)c(C)c4o3)cc2)n1`, the “activity change, negative = inhibition” value was -9.45%. For `CCOC(=O)c1ccc(NC(=O)c2c(NCc3cccc(OC)c3)sc3c2CCC3)cc1`, the “activity change, negative = inhibition” value is -14.3%. Same read-out and setting: to `CCOc1ccc(CCNC(=O)c2cc3ccccc3n2Cc2cccc(C)c2)cc1OCC` belongs -6.04%; to `O=C(CSc1ncc(CO)n1Cc1ccc(Cl)cc1)NCc1ccc(F)cc1`, -6.18%. Turning to `NC(=O)c1noc([C@H](CCCC2CCCCC2)CC(=O)NO)n1`, the “activity change, negative = inhibition” value was -15.7%. As for `Cc1nn(Cc2ccccc2)c(C)c1[C@@H]1C=C[C@@H](NC(=O)NC(C)C)C1`, the Potency was 14.1 µM (active).

`O=C(CSc1oc(-c2ccc(F)cc2)nc1S(=O)(=O)c1ccc(Br)cc1)NC1CCCCC1`: the “activity change, negative = inhibition” value is -29.8%.

For the compound `C=CS(=O)(=O)N1CCCN(c2cc(NCCC(=O)O)nc(-c3ccccn3)n2)CC1`, the “activity change, negative = inhibition” value was 166%. The same measure, in the same setting: to `COC(=O)CC[C@@H](C)C1CCC2C3CCC4C[C@H](OC(C)=O)CCC4(C)C3C[C@H](O)C21C` (stereo not given in full) belongs 6.27%; to `CN(C(=O)c1ccc2c(c1)N(Cc1cccc(Cl)c1)C(=O)c1ccccc1S2=O)C1CCCCC1` (stereo not given), -7.42%; to `Clc1ccccc1CSc1nncn2c1cc1occc12`, -10.5%. On the same count and under the same terms, to `CCC(=O)N1CCc2cc(S(=O)(=O)NC(Cc3ccccc3)C(=O)NCc3ccc(C)cc3)ccc21` (stereo not given) belongs -26.4%. On the same count and under the same terms, under `O=C(Cn1ccn2nc3c(c2c1=O)CCCCC3)NCc1ccccc1Cl` stands -6.55%. In the case of `Cc1cc(-c2ccc(C)c(S(=O)(=O)N3c4ccccc4CC3C)c2)on1` (stereo not given), the Potency entry is “inactive”. Consider `Cn1nnnc1Sc1ncnc2n[nH]c(-c3cccc(S(C)(=O)=O)c3)c12`, for which the Potency is 2.82 µM (active). Consider `CCc1ccc(NC(=O)C(=O)NNC(=O)Cc2ccc(Cl)c(Cl)c2)cc1`, for which the result was inactive.

Take `CN1CCCN(C(=O)CN2CC3CC(C2)[C@H]2CCCC(=O)N2C3)CC1` (stereo not given in full): the “activity change, negative = inhibition” value was -11%. Regarding `COc1cccc(-c2nc(S(=O)(=O)c3ccc(C)cc3)c(NCc3ccccc3)o2)c1`, the “activity change, negative = inhibition” value was -20.1%.
